# Bioassay records deposited in PubChem by The Scripps Research Institute Molecular Screening Center.
# FBW7 activator: FBW7 E3 ligase activators, primary screen, biochemical, AlphaScreen, human; AID 1259310, 2017; AlphaScreen FBW7–phospho-cyclin E peptide binding, activator screen; normalized activity (activation), % at 26.1 µM; 650,000 tested, 0.13% active; in the data active means normalized activity above about 1.9%;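 further: purified mutant Fbw7 with reduced substrate affinity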
# TEAD-YAP block: TEAD-YAP interaction inhibition, primary screen, TEAD-YAP interaction inhibitor project, luminescence, HEK-TIYL cells; 640,000 tested, 1.4% active; inhibition, % at 9.12 µM; TEAD-Gal4/YAP UAS-luciferase luminescence; AID 1259422, 2018; in the data active means inhibition above about 32%
# MITF primary: MITF inhibitors, primary screen, biochemical, AlphaScreen, human; Microphthalmia-associated transcription factor (Homo sapiens), O75030; AlphaScreen MITF homodimerization, bead proximity signal; inhibition, % at 2.6 µM; 650,000 tested, 0.91% active; AID 1259374, 2018; in the data active means inhibition above about 50%
# GPR151 ag: activators of human GPR151, primary screen, cell-based, PathHunter beta-arrestin, luminescence; G-protein coupled receptor 151 (Homo sapiens), Q8TDV0; PathHunter beta-arrestin GPR151 cells; activation, % at 11.2 µM; 650,000 tested, 1% active; AID 1508602, 2020; in the data active means activation above about 4.9%
# A number is an active result; – = inactive. Hits are enriched below; roughly 3.5% of the tested compounds scored in any of these assays.
SMILES,FBW7 activator,TEAD-YAP block,MITF primary,GPR151 ag
O=C1NC(=O)N(Cc2ccco2)C(=O)/C1=C\c1ccco1,–,–,–,–
CC/C(=C\c1sc2ccc(OC)cc2[n+]1CC)SC (tested in a mixture with another compound),–,–,–,–
COc1ccc(C(=O)OC2CC3CCC(C2)N3)cc1OC (stereo unspecified),–,–,–,–
O=C(COc1ccccc1F)N1CCN(Cc2nc3ccccc3n2Cc2ccccc2)CC1,–,–,–,–
O=c1c2ccccc2nc(/C=C/c2ccc([N+](=O)[O-])o2)n1-c1cccc(O)c1,–,34.3,–,–
O=C1NC(=O)N(Cc2ccco2)C(=O)/C1=C\c1ccc(-c2ccc(Cl)c(C(=O)O)c2)o1,–,–,–,–
c1ccc2cc(-c3ccc4c(c3)COC3(CCNCC3)O4)ccc2c1,–,84,–,–
O=C1NC(=S)N(c2ccc(F)cc2)C(=O)/C1=C/c1ccco1,–,–,63,–
CC(NCc1ccc(F)cc1)C(O)c1ccccc1 (stereo unspecified),–,–,–,–
c1ccc2[nH]c(CN3CCNCC3)nc2c1,–,–,–,–
CC(=O)Nc1ccc(S(=O)(=O)N2CC3CC(C2)c2cccc(=O)n2C3)cc1 (stereo unspecified),–,–,–,–
O=Cc1cn(Cc2cccc([N+](=O)[O-])c2)c2ccccc12,–,48.3,–,–
CCC(C)(C)n1nnnc1CN1CCC(n2c(C)nc3cc(F)ccc32)CC1,–,–,–,–
N/C(=N\[N+](=O)[O-])N/N=C/c1ccc(O)c(O)c1,–,–,87,–
CCN1C(=O)C2(C(C(=O)OC)=C(N)Oc3cc(C)n(C)c(=O)c32)c2ccccc21 (stereo unspecified),–,–,–,–
COc1ccc(CN2CCN(Cc3cccc(C)c3)CC2)cc1,–,–,–,–
Cc1ccc(N2C(=O)/C(=C\C=C\c3ccco3)C(=O)NC2=S)cc1,–,–,59.2,–
N#CC1=C2N=C(N)c3c(sc4c3CCCCC4)N2C2=C(C(=O)CCC2)C1c1ccsc1 (stereo unspecified),–,–,–,–
CN1C2CCC1/C(=C\c1cccnc1)C(=O)/C2=C/c1cccnc1,–,52.6,–,–
CC(C)[C@]12O[C@H]1[C@@H]1O[C@]13[C@]1(O[C@H]1C[C@H]1C4=C(CC[C@@]13C)C(=O)OC4)[C@@H]2O,–,90,–,–
N#CC1=C(N)Oc2c(c(=O)oc3ccccc23)C1c1ccoc1 (stereo unspecified),–,–,–,–
COc1ccc(C2NCc3ccc4c(c3-n3cccc32)OCO4)cc1O (stereo unspecified),–,56,–,–
Nc1c(C(=O)NCc2cccs2)c2nc3ccccc3nc2n1Cc1ccccc1,–,–,–,–
O=c1cccc2n1CC1CC2CN(Cc2cc([N+](=O)[O-])ccc2O)C1 (stereo unspecified),–,–,–,–
O=C1NC(=S)NC(=O)C1=Cc1ccc(-c2ccc(Cl)c(C(=O)O)c2)o1,–,–,69,–
SMILES,FBW7 activator,TEAD-YAP block,MITF primary,GPR151 ag
C=CCN1C(=O)/C(=C/c2ccco2)C(=O)NC1=S,–,–,77.3,–
COCCNC(=O)c1c(N)n(CC2CCCO2)c2nc3cc4c(cc3nc12)OCCO4 (stereo unspecified),–,–,–,–
O=C1NC(=S)N(c2ccccc2F)C(=O)/C1=C\c1ccco1,–,–,71.6,–
CCN(CC)C(=O)c1ccc(NC(=O)c2ccccn2)cc1,–,42,–,–
O=C1NC(=S)N(c2ccccc2)C(=O)/C1=C/c1ccco1,–,–,66.3,–
O=C1NC(=O)N(c2cccc3ccccc23)C(=O)/C1=C\c1ccco1,–,–,78,–
COC1CC2C(Cl)C1NC2(C(F)(F)F)C(F)(F)F (stereo unspecified),–,–,–,–
NC(Cc1cc(O)c(O)cc1O)C(=O)O (stereo unspecified),–,–,62.0,–
CN1C(=O)NC(=O)/C(=C/c2cccs2)C1=O,–,–,–,–
COc1cc(Br)c(CN2CCN(C)CC2)cc1OC,–,–,–,–
CCCCn1c(=O)c(C(=O)Nc2cc(C)ccc2C)c(O)c2ccccc21,–,–,–,–
C=CCC1(CC=C)C(=O)NC(=O)N(Cc2ccccc2)C1=O,–,–,–,–
COc1cc(C=C2C(=O)NC(=S)NC2=O)ccc1OCc1cccc(C(=O)O)c1,–,85,–,–
N#Cc1c(/N=C/c2c(O)n(Cc3ccco3)c(=O)[nH]c2=O)sc2c1CCCC2,–,–,53,–
CC1(C)C(C(=O)Nc2cccc3ccccc23)C1(C)C,–,–,–,–
C=COCCCn1c(C)c(C(C)=O)c2cc(O)ccc21,–,–,–,–
